Measured values reported in PubChem BioAssay (NCATS).
Records with an inconclusive call do not appear. Active and inactive are the calls of the source. Calls come from the whole dose curve; as a rule, active = well fitted curve in the direction sought with a large enough effect; inconclusive = small, poorly fitted or top-dose-only effect, or another doubt; inactive = no such curve, though single readings can be large; an effect the other way counts as inactive or inconclusive.

Experiments:
NIH3T3 = test: qHTS assay to identify novel small-molecules to repurpose for Merkel cell carcinoma treatment (AID 1296009); details: MCC and control cell lines, CellTiter-Glo viability, 72 h; at 44.8 µM (top of the series) unless noted; note: nearly all actives have a fitted effect of over 60% in size
Method in brief: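 Cells were treated for 72 hr at 37 degree celsius with compounds in 8- or 11-point dose response. Viability was read by CellTiter-Glo luminescence, normalized to no-cell (cytotoxicity) and DMSO controls.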

C33A = test: Primary qHTS to identify gynecologic anti-cancer compounds using libraries of approved drugs and bioactive compounds (AID 1345084); details: Gynecologic cancer cell panel viability, ATPlite luminescence, 48 h; series mostly up to 57.5 µM; note: % is set by controls: 0 for no effect and ±100 for the full control effect; nearly all actives have a fitted effect of over 55% in size
Method in brief: (§1)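 Cells, 1,000 per well, plated 16 h, then exposed 48 h at 37 C to compounds. Viability by ATPlite luminescence after 15 min at room temperature.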

CAOV3 = test: as above; details: Gynecologic cancer cell panel viability, ATPlite luminescence, 48 h; series mostly up to 57.5 µM
Method in brief: as §1

CASKI = test: as above; details: Gynecologic cancer cell panel viability, ATPlite luminescence, 48 h; series mostly up to 57.5 µM
Method in brief: as §1

Es-2 = test: as above; details: Gynecologic cancer cell panel viability, ATPlite luminescence, 48 h; series mostly up to 57.5 µM
Method in brief: as §1

HeLa = test: as above; details: Gynecologic cancer cell panel viability, ATPlite luminescence, 48 h; series mostly up to 57.5 µM
Method in brief: as §1

Hek293T = test: as above; details: Gynecologic cancer cell panel viability, ATPlite luminescence, 48 h, control line for the selectivity index; series mostly up to 57.5 µM
Method in brief: as §1

JEG-3 = test: as above; details: Gynecologic cancer cell panel viability, ATPlite luminescence, 48 h; series mostly up to 57.5 µM
Method in brief: as §1

OV90 = test: as above; details: Gynecologic cancer cell panel viability, ATPlite luminescence, 48 h; series mostly up to 57.5 µM
Method in brief: as §1

PA-1 = test: as above; details: Gynecologic cancer cell panel viability, ATPlite luminescence, 48 h; series mostly up to 57.5 µM
Method in brief: as §1

SKOV3 = test: as above; details: Gynecologic cancer cell panel viability, ATPlite luminescence, 48 h; series mostly up to 57.5 µM
Method in brief: as §1

Tov-21-G = test: as above; details: Gynecologic cancer cell panel viability, ATPlite luminescence, 48 h; series mostly up to 57.5 µM
Method in brief: as §1

Tov112D = test: as above; details: Gynecologic cancer cell panel viability, ATPlite luminescence, 48 h; series mostly up to 57.5 µM
Method in brief: as §1

CCc1nnc(NS(=O)(=O)c2ccc(NC(=S)NC(=O)/C=C/c3ccc(F)cc3)cc2)s1
inactive: outcome (NIH3T3) | Potency (C33A) | Potency (CAOV3) | outcome (CASKI) | Potency (Es-2) | Potency (HeLa) | Potency (Hek293T) | Potency (JEG-3) | Potency (OV90) | Potency (PA-1) | Potency (SKOV3) | Potency (Tov-21-G) | Potency (Tov112D)

O=C(O)/C=C/c1ccc2occc2c1O[C@@H]1O[C@H](CO)[C@@H](O)[C@H](O)[C@H]1O
inactive: outcome (NIH3T3) | Potency (C33A) | Potency (CAOV3) | outcome (CASKI) | Potency (Es-2) | Potency (HeLa) | Potency (Hek293T) | Potency (JEG-3) | Potency (OV90) | Potency (PA-1) | Potency (SKOV3) | Potency (Tov-21-G) | Potency (Tov112D)

CC1(CO)CCCC2(C)C1C(OC(=O)c1ccccc1)CC1C(=O)OCC12O (stereo not given)
inactive: outcome (NIH3T3) | Potency (C33A) | Potency (CAOV3) | outcome (CASKI) | Potency (Es-2) | Potency (HeLa) | Potency (Hek293T) | Potency (JEG-3) | Potency (OV90) | Potency (PA-1) | Potency (SKOV3) | Potency (Tov-21-G) | Potency (Tov112D)

CC1(O)CCC2C(C3C1CCC3(C)O)C2(C)C (stereo not given)
inactive: outcome (NIH3T3) | Potency (C33A) | Potency (CAOV3) | outcome (CASKI) | Potency (Es-2) | Potency (HeLa) | Potency (Hek293T) | Potency (JEG-3) | Potency (OV90) | Potency (PA-1) | Potency (SKOV3) | Potency (Tov-21-G) | Potency (Tov112D)

C[C@@H]1CC2OC(=O)C3=C2C(CCC3O)[C@@]12C[C@@H](c1ccoc1)OC2=O (stereo not given in full)
inactive: outcome (NIH3T3) | Potency (C33A) | Potency (CAOV3) | outcome (CASKI) | Potency (Es-2) | Potency (HeLa) | Potency (Hek293T) | Potency (JEG-3) | Potency (OV90) | Potency (PA-1) | Potency (SKOV3) | Potency (Tov-21-G) | Potency (Tov112D)

COc1c2c(c(C)c3c1C(=O)OC3)OC1(C)CC(O)C34OC(OC)(CCC3(C)C1C2)OC4(C)CO (stereo not given)
inactive: outcome (NIH3T3) inactive [at 17.4 µM] | Potency (C33A) | Potency (CAOV3) | outcome (CASKI) | Potency (Es-2) | Potency (HeLa) | Potency (Hek293T) | Potency (JEG-3) | Potency (OV90) | Potency (PA-1) | Potency (SKOV3) | Potency (Tov-21-G) | Potency (Tov112D)

OC[C@@]1(O)CO[C@@H](OC[C@H]2O[C@@H](Oc3ccccc3)[C@H](O)[C@@H](O)[C@@H]2O)[C@@H]1O
inactive: outcome (NIH3T3) | Potency (C33A) | Potency (CAOV3) | outcome (CASKI) | Potency (Es-2) | Potency (HeLa) | Potency (Hek293T) | Potency (JEG-3) | Potency (OV90) | Potency (PA-1) | Potency (SKOV3) | Potency (Tov-21-G) | Potency (Tov112D)

C=C1[C@H]2CCC3[C@]4(C)CCC[C@@](C)(C(=O)O)C4CC[C@]3(C2)[C@H]1OC(C)=O (stereo not given in full)
inactive: outcome (NIH3T3) | Potency (C33A) | Potency (CAOV3) | outcome (CASKI) | Potency (Es-2) | Potency (HeLa) | Potency (Hek293T) | Potency (JEG-3) | Potency (OV90) | Potency (PA-1) | Potency (SKOV3) | Potency (Tov-21-G) | Potency (Tov112D)

C/C(=C\CCC1(C)C2CC3C(C2)C31C)C(=O)O (stereo not given)
inactive: outcome (NIH3T3) | Potency (C33A) | Potency (CAOV3) | outcome (CASKI) | Potency (Es-2) | Potency (HeLa) | Potency (Hek293T) | Potency (JEG-3) | Potency (OV90) | Potency (PA-1) | Potency (SKOV3) | Potency (Tov-21-G) | Potency (Tov112D)

O=C(O)CCc1c(C(=O)O)[nH]c2cc(Cl)cc(Cl)c12
inactive: outcome (NIH3T3) inactive [at 17.4 µM] | Potency (C33A) | Potency (CAOV3) | outcome (CASKI) | Potency (Es-2) | Potency (HeLa) | Potency (Hek293T) | Potency (JEG-3) | Potency (OV90) | Potency (PA-1) | Potency (SKOV3) | Potency (Tov-21-G) | Potency (Tov112D)

CC(=O)OC/C(=C/C(=O)O)CC[C@@H]1C(C)=CC(=O)[C@@H]2C(C)(C)CCC[C@@]12C
inactive: outcome (NIH3T3) | Potency (C33A) | Potency (CAOV3) | outcome (CASKI) | Potency (Es-2) | Potency (HeLa) | Potency (Hek293T) | Potency (JEG-3) | Potency (OV90) | Potency (PA-1) | Potency (SKOV3) | Potency (Tov-21-G) | Potency (Tov112D)

CC(=O)c1ccc(O[C@@H]2OC[C@@H](O)[C@H](O)[C@H]2O[C@]2(CO)O[C@H](CO)[C@@H](O)[C@@H]2O)c(O)c1
inactive: outcome (NIH3T3) inactive [at 17.4 µM] | Potency (C33A) | Potency (CAOV3) | outcome (CASKI) | Potency (Es-2) | Potency (HeLa) | Potency (Hek293T) | Potency (JEG-3) | Potency (OV90) | Potency (PA-1) | Potency (SKOV3) | Potency (Tov-21-G) | Potency (Tov112D)

O=C(OCC1=C[C@@H](O)[C@@H]2C=CO[C@@H](O[C@@H]3O[C@H](CO)[C@@H](O)[C@H](O)[C@H]3O)[C@H]12)c1ccc(O)cc1
inactive: outcome (NIH3T3) inactive [at 17.4 µM] | Potency (C33A) | Potency (CAOV3) | outcome (CASKI) | Potency (Es-2) | Potency (HeLa) | Potency (Hek293T) | Potency (JEG-3) | Potency (OV90) | Potency (PA-1) | Potency (SKOV3) | Potency (Tov-21-G) | Potency (Tov112D)

CC(=O)O[C@@H]1[C@H](O[C@@H]2OC[C@](O)(CO)[C@H]2O)[C@@H](O[C@@H]2O[C@@H](C)[C@H](O)[C@@H](O[C@@H]3O[C@H](CO)[C@@H](O)[C@H](O)[C@H]3O)[C@H]2O)[C@H](OC(=O)[C@]23CCC(C)(C)C[C@H]2C2=CCC4[C@@]5(C)C[C@H](O)[C@H](O[C@@H]6O[C@H](C(=O)O)[C@@H](O)[C@H](O)[C@H]6O)[C@@](C)(C(=O)O)C5CC[C@@]4(C)[C@]2(C)CC3)O[C@@H]1C (stereo not given in full)
inactive: outcome (NIH3T3) inactive [at 9.27 µM] | activity change, negative = cytotoxicity (C33A) -1.36% [at 6.55 µM] | activity change, negative = cytotoxicity (CAOV3) 22.8% [at 6.55 µM] | activity change, negative = cytotoxicity (CASKI) 2.72% [at 6.55 µM] | activity change, negative = cytotoxicity (Es-2) 1.19% [at 6.55 µM] | activity change, negative = cytotoxicity (HeLa) -1.07% [at 6.55 µM] | activity change, negative = cytotoxicity (Hek293T) 4.41% [at 6.55 µM] | activity change, negative = cytotoxicity (JEG-3) -1.98% [at 6.55 µM] | activity change, negative = cytotoxicity (OV90) 0.0108% [at 6.55 µM] | activity change, negative = cytotoxicity (PA-1) 3.28% [at 6.55 µM] | activity change, negative = cytotoxicity (SKOV3) 27% [at 6.55 µM] | activity change, negative = cytotoxicity (Tov-21-G) 0.936% [at 6.55 µM] | activity change, negative = cytotoxicity (Tov112D) -2.6% [at 6.55 µM]

Cc1ccc(C)c(S(=O)(=O)n2cnc3ccccc32)c1
inactive: outcome (NIH3T3) | Potency (C33A) | Potency (CAOV3) | outcome (CASKI) | Potency (Es-2) | Potency (HeLa) | Potency (Hek293T) | Potency (JEG-3) | Potency (OV90) | Potency (PA-1) | Potency (SKOV3) | Potency (Tov-21-G) | Potency (Tov112D)

COc1cc(C2Oc3c(OC)cc(/C=C/C(=O)OC4CC(O)(C(=O)O)CC(O)C4O)cc3C2CO)ccc1O (stereo not given)
inactive: outcome (NIH3T3) inactive [at 17.4 µM] | Potency (C33A) | Potency (CAOV3) | outcome (CASKI) | Potency (Es-2) | Potency (HeLa) | Potency (Hek293T) | Potency (JEG-3) | Potency (OV90) | Potency (PA-1) | Potency (SKOV3) | Potency (Tov-21-G) | Potency (Tov112D)

CC(C)=CCC[C@@](C)(O)[C@H]1CC[C@]2(C)[C@@H]1[C@H](O)CC1[C@@]3(C)CC[C@H](O[C@@H]4O[C@H](CO)[C@@H](O)[C@H](O)[C@H]4O[C@@H]4O[C@H](CO)[C@@H](O)[C@H](O)[C@H]4O)C(C)(C)[C@@H]3CC[C@]12C (stereo not given in full)
inactive: outcome (NIH3T3) inactive [at 17.4 µM] | Potency (C33A) | Potency (CAOV3) | outcome (CASKI) | Potency (Es-2) | Potency (HeLa) | Potency (Hek293T) | Potency (JEG-3) | Potency (OV90) | Potency (PA-1) | Potency (SKOV3) | Potency (Tov-21-G) | Potency (Tov112D)

c1cc(-c2cc(C3CCNCC3)[nH]n2)ccn1
inactive: outcome (NIH3T3) inactive [at 17.4 µM] | Potency (C33A) | Potency (CAOV3) | outcome (CASKI) | Potency (Es-2) | Potency (HeLa) | Potency (Hek293T) | Potency (JEG-3) | Potency (OV90) | Potency (PA-1) | Potency (SKOV3) | Potency (Tov-21-G) | Potency (Tov112D)

CC(O)C(=O)/C=C/C=C/C(=O)OC1C=C2COC(=O)C2(O)C2(C)CCCC(C)(C)C12 (stereo not given)
inactive: outcome (NIH3T3) inactive [at 17.4 µM] | Potency (C33A) | Potency (CAOV3) | outcome (CASKI) | Potency (Es-2) | Potency (HeLa) | Potency (Hek293T) | Potency (JEG-3) | Potency (OV90) | Potency (PA-1) | Potency (SKOV3) | Potency (Tov-21-G) | Potency (Tov112D)

O=C1C(Cl)=C(N2CCOCC2)C(=O)N1c1ccc(Cl)c(Cl)c1
inactive: outcome (NIH3T3) inactive [at 17.4 µM] | Potency (C33A) | Potency (CAOV3) | outcome (CASKI) | Potency (Es-2) | Potency (HeLa) | Potency (Hek293T) | Potency (JEG-3) | Potency (OV90) | Potency (PA-1) | Potency (SKOV3) | Potency (Tov-21-G) | Potency (Tov112D)
